# BoNT F protease: inhibitors of Botulinum neurotoxin F light chain protease | AID 588497 | Multiplex microsphere protease cleavage assay, flow cytometry | hit rate 0.22% among 360,000 | inhibition, % at 10 µM; in the data active means inhibition above about 35%, passing the limit was not always enough; inconclusive means no clear call, values can overlap the other calls; further: plate controls were buffer without enzyme for full effect and enzyme alone for no effect
# Anthrax LF inh2: blocks Bacillus anthracis lethal factor protease | inhibition, % at 10 µM | hit rate 0.12% among 360,000 | multiplex microsphere protease cleavage assay, LF | P15917; further: plate controls were buffer without enzyme for full effect and enzyme alone for no effect
# BoNT-A LC inh2: BoNT A light chain protease inhibition. multiplex microsphere protease substrate cleavage, flow cytometry. inhibition, % at 10 µM. hit rate 0.17% among 360,000; further: plate controls were buffer without enzyme for full effect and enzyme alone for no effect
# VHR inh abs: DUSP3 (human) phosphatase inhibition | P51452 | AID 1654 | recombinant VHR phosphatase, pNPP absorbance | hit rate 0.52% among 290,000 | inhibition, % at 13.3 µM; in the data active means inhibition above about 50%
# 3CLpro inhibitor: SARS-CoV 3CLpro protease inhibition; P0C6X7; recombinant SARS-CoV 3CLpro, quenched FRET peptide cleavage; inhibition, % at 6 µM; hit rate 0.14% among 290,000; in the data active means inhibition above about 12%
# Bead autofluor: counter-screen for toxin protease inhibitors: compound fluorescence | hit rate 3.1% among 360,000 | compound autofluorescence counterscreen, microsphere flow cytometry; stronger effect = higher value | fluorescence intensity (no concentration beside the values); in the data active means fluorescence intensity above about 16000; inconclusive means no clear call, values can overlap the other calls
# The depositor's hits bear a star; u = inconclusive; x = no result shown. An excerpt weighted towards active compounds, which were near 3.9% of everything screened. Unless noted, no stated cut-off is given here; in the data, active means inhibition above about 30%; inconclusive means no clear call, values can overlap the other calls; inactive means below that.
SMILES,BoNT F protease,Anthrax LF inh2,BoNT-A LC inh2,VHR inh abs,3CLpro inhibitor,Bead autofluor
O=c1[nH]c(CN2CCN(C/C=C/c3ccccc3)CC2)nc2cc(Cl)ccc12,-14,-3,-1,54*,-7,10396
O=C(Cc1ccccc1)Nc1ccc2oc(=O)ccc2c1,-1,-3,0,10,0,3233
COc1ccc(CNC(=O)C2CCCN(Cc3nc(-c4cccc(C)c4)oc3C)C2)cc1 (stereo not drawn),2,-1,0,-1,1,2740
Cc1ccc(-n2c(O)c(C=NCc3ccccn3)c3ccccc3c2=O)cc1,-3,-2,0,-1,-1,2678
Cc1cc(NC(=O)c2c([N+](=O)[O-])cnn2C)no1,0,0,-1,26,1,20559*
CCOC(=O)c1ccc(OCC(=O)c2ccc(O)cc2O)cc1,-1,1,-1,4,3,3526
CCOc1ccccc1NC(=O)c1cc(Cl)ccc1NC(=O)c1ccco1,11,-12,8,-10,-5,17027*
COc1ccc(S(=O)(=O)Nc2ccc3c(c2)OCO3)cc1,-10,-9,1,3,1,5819
Cn1c(=O)c2c(nc(NCCCN3CCOCC3)n2Cc2cccc(Cl)c2)n(C)c1=O,6,-1,2,24,-4,22276*
CCN1C(=O)[C@H]2[C@@H](c3ccc(-c4ccccc4)cc3)N3CCC[C@@]3(C(=O)OC)[C@H]2C1=O,-1,-4,0,x,x,2855
CC(C)NC(=O)NC(=O)COC(=O)C1(C)CC1(Cl)Cl (stereo not drawn),-2,3,1,24,1,4168
CCn1c(SCC(=O)c2c[nH]c3ccccc23)nnc1-c1cccs1,x,x,x,-12,-2,x
CCOc1cccc2cc(C(=O)Nc3cc(C)on3)c(=O)oc12,-4,-2,u,4,-4,24162*
CCOC(=O)N1CCN(Cc2c(O)ccc3ccccc23)CC1,u,-12,-1,18,-2,4525
COc1ccc(-n2cc3c(-c4cccc(Br)c4)nnc(C)c3n2)cc1,31,17,8,6,-1,48432*
COc1ccc(C2SCC(=O)Nc3c2c(C)nn3-c2ccccc2)cc1OC (stereo not drawn),-6,-2,-3,28,2,23949*
CCn1c(SCC(=O)N2CCc3ccccc32)nnc1-c1ccncc1,-5,-12,0,17,-6,7060
CCOC(=O)Cn1nnnc1CN(Cc1cccs1)Cc1cc2cc(C)cc(C)c2[nH]c1=O,-1,4,-1,11,3,23938*
COC(=O)CSc1nnc(-c2ccncc2)o1,19,3,u,-8,-2,16743*
CCOc1cc(/C=N/NC(=O)C(=O)NCc2ccc3c(c2)OCO3)ccc1OCC(=O)N1CCOCC1,0,-2,0,2,-1,5992
CCOc1ccc(C(C(=O)Nc2ccc(F)cc2)N(C(=O)Cn2nnc3ccccc32)C2CC2)cc1 (stereo not drawn),1,-4,0,10,5,5785
Cc1ccc(CNC(=O)Cc2noc3ccccc23)cc1,-1,-4,0,-5,-2,3156
CCN(Cc1ccccc1)S(=O)(=O)c1ccc(S(=O)(=O)N2CCN(C)CC2)cc1,2,-2,0,36,-1,8867
COc1cc(OC)cc(-c2noc([C@H]3C[C@H](O)[C@@H](CO)O3)n2)c1,-9,1,0,x,x,3004
COc1ccccc1NC(=O)CSc1nc(N)cc(N)n1,3,2,3,15,-5,21327*
SMILES,BoNT F protease,Anthrax LF inh2,BoNT-A LC inh2,VHR inh abs,3CLpro inhibitor,Bead autofluor
COc1cccc(-c2cc(C(=O)NCCN3CCOCC3)no2)c1,-5,0,-3,19,-1,17375*
O=P(Cc1ccccn1)(c1ccccc1)c1ccccc1,-3,-3,-2,30,-2,24061*
Cc1cccn2c(=O)c(/C=C(\C#N)C(=O)NCc3ccccc3)c(N3CCC(C(N)=O)CC3)nc12,4,0,0,0,0,5481
O=C1NC2(CCCCCC2)C(=O)N1Cc1ccc(Br)cc1,3,-1,1,-14,4,5670
O=C(NCCN1CCOCC1)c1cc([N+](=O)[O-])ccc1Cl,6,-7,1,50*,-1,3750
COc1ccc(CN2C(=O)c3cccnc3C2=O)cc1S(=O)(=O)NC(C)C,-4,3,-1,-7,0,3942
Cc1c(NC(=O)Nc2ccccc2)c(=O)n(-c2ccccc2)n1C,10,-7,2,21,-8,4277
C=CCn1c2ccccc2c2n[nH]c(=S)nc21,u,-6,-3,25,3,3140
